A short description of test [1]: qHTS Assay for Identifying Gametocytocidal Compounds (AID 743244; active = well fitted curve in the direction sought with a large enough effect;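 also: % is scaled to controls: 0 for no effect and ±100 for the full control effect; actives lower the fluorescent signal which means gametocytes are killed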). Conditions: P. falciparum 3D7 stage III-V gametocytes, alamarBlue, 72 h; max response: stronger effect = lower value. The essentials:
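Compounds are pinned into medium, gametocytes (stage III–V, 3D7, 20,000 cells/well) added, and plates held 72 h at 37 °C in 5% CO2. AlamarBlue follows for 24 h before fluorescence reading.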
On the technique in general: qHTS replaces the single test concentration by a dilution series.

A short description of test [2]: qHTS profiling of the MIPE4 collection as inhibitors of Plasmodium falciparum (3D7) proliferation (AID 743344).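 Also: scaled between DMSO vehicle wells and 0.29 µM artemisinin as full inhibition.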 Conditions: P. falciparum 3D7 in erythrocytes, SYBR Green DNA fluorescence, 72 h. The essentials:
(§1)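 Parasite DNA was quantified by SYBR Green I fluorescence (ex 485, em 535 nm) after overnight lysis in saponin/Triton buffer at room temperature. Cultures at 0.3% parasitemia and 2.5% hematocrit were first exposed to compound for 72 h at 37 C; signals were normalised to artemisinin (0.29 uM) and vehicle wells.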

Test [3] in a line: qHTS profiling of the MIPE4 collection as inhibitors of Plasmodium falciparum (DD2) proliferation (AID 743345). The note with it: P. falciparum Dd2 in erythrocytes, SYBR Green DNA, 72 h. The procedure, abridged:
as §1

The nature of test [4]: qHTS profiling of the MIPE4 collection as inhibitors of Plasmodium falciparum (DD2) proliferation (Rep 2) (AID 743346). The note with it: P. falciparum Dd2 in erythrocytes, SYBR Green DNA, 72 h. The procedure, abridged:
as §1

Test [5] in a line: qHTS profiling of the MIPE4 collection as inhibitors of Plasmodium falciparum (HB3) proliferation (AID 743347).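 Also: plate controls were DMSO vehicle wells for no effect and artemisinin wells for full effect.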 The note with it: P. falciparum HB3 in erythrocytes, SYBR Green DNA, 72 h. The essentials: as §1
[6] abbreviates: at 28.5 µM (top of the series) unless noted.
The mark [7] stands for this setting: at 0.217 µM (top of the series).

Inconclusive results are not listed. Calls of active or inactive are those of the source. Unless noted, no rule for the calls is given here. Starred links: 1 amine or outer side, 2 acyl side, 3 side chain; linkers in the order of their positions; H or OH if unused. Positions of bridges follow the written chain, without caps; N, C: chain ends. Non-standard residues stand in square brackets, D forms with d. Residues, ends and D or L forms follow the SMILES beside them. ξ: configuration not given here. *: point of attachment. ΔAla(3-NHCONH2) = NC(=O)NC=C(N)C(=O)O; X1 = NC1=NCCC(C(N[*:1])C(=O)[*:2])N1; ξβ3hOrn = NCCCC(N)CC(=O)*; Dap = NC[CH](N)C(=O)O

As to `NCCc1cc(O)c(O)cc1O`, the max response in test [1] is 0.974% (inactive).
On to `O=C1CC[C@@]2(O)[C@H]3Cc4ccc(O)c5c4[C@@]2(CCN3CC2CC2)[C@H]1O5`, for which the max response in test [1] is 19% (inactive). In addition, the parasite growth, % of DMSO control in test [2] (setting [6]) came to 94.1%. Besides, in test [3] (setting [6]), the parasite growth remaining, % of DMSO control (lower = more inhibition) came out at 113%. In test [4] (setting [6]), the parasite growth, % of control (lower = inhibition) worked out at 64.4%. The compound also displayed a growth, % of control in test [5] (setting [6]) of 83.3%.
`Nc1nc(F)nc2c1ncn2[C@@H]1O[C@H](CO)[C@@H](O)[C@@H]1O` displayed a parasite growth, % of DMSO control in test [2] (setting [6]) of 31%. For the same compound, the growth, % of control in test [5] (setting [6]) is 81.8%.
For the compound `Cc1nc2n(c(=O)c1CCN1CCC(c3noc4cc(F)ccc34)CC1)CCCC2`, the parasite growth, % of DMSO control in test [2] (setting [6]) is 38.3%. For the same compound, the parasite growth remaining, % of DMSO control (lower = more inhibition) in test [3] (setting [6]) was 70.5%. Moreover, the parasite growth, % of control (lower = inhibition) in test [4] (setting [6]) was determined as 48.7%. Besides, the growth, % of control in test [5] (setting [6]) was determined as 60.5%.
For `CCn1cc(C(=O)O)c(=O)c2cc(F)c(N3CCNCC3)cc21`, in that order: 48%, 60.2%, 42.3% and 82.1%.
In the case of `CC(C)CC(N(C)C)C1(c2ccc(Cl)cc2)CCC1` (centres undefined), the max response in test [1] was 6.63% (inactive). The compound also came in with a parasite growth, % of DMSO control in test [2] (setting [6]) of 90.3%. The parasite growth remaining, % of DMSO control (lower = more inhibition) in test [3] (setting [6]) is 99.9%. For the same compound, the parasite growth, % of control (lower = inhibition) in test [4] (setting [6]) is 137%. Also, the growth, % of control in test [5] (setting [6]) was 105%.
Regarding `Cc1c(OCC(F)(F)F)ccnc1CS(=O)c1nc2ccccc2[nH]1` (centres undefined), the max response in test [1] was 1.82% (inactive). The compound also returned a parasite growth, % of DMSO control in test [2] (setting [6]) of 56.6%. In addition, the parasite growth remaining, % of DMSO control (lower = more inhibition) in test [3] (setting [6]) amounted to 83.1%. Also, the parasite growth, % of control (lower = inhibition) in test [4] (setting [6]) came out at 42.1%. This compound returned a growth, % of control in test [5] (setting [6]) of 50.8%.
`O=c1[nH]cc(F)c(=O)[nH]1` registered a parasite growth, % of DMSO control in test [2] (setting [6]) of 42.1%. In addition, the parasite growth, % of control (lower = inhibition) in test [4] (setting [6]) was 44.8%. In addition, in test [5] (setting [6]), the growth, % of control is 85.2%.
In turn, `COC[C@@H](NC(C)=O)C(=O)NCc1ccccc1` displayed a parasite growth, % of DMSO control in test [2] (setting [6]) of 371%. Moreover, in test [3] (setting [6]), the parasite growth remaining, % of DMSO control (lower = more inhibition) stood at 113%. Also, the parasite growth, % of control (lower = inhibition) in test [4] (setting [6]) was 165%. Also, the growth, % of control in test [5] (setting [6]) was found to be 737%.
Take `C#CCN(C)[C@H](C)Cc1ccccc1`: the max response in test [1] is -11.5% (inactive). The parasite growth, % of DMSO control in test [2] (setting [6]) stood at 92.5%. In addition, the parasite growth remaining, % of DMSO control (lower = more inhibition) in test [3] (setting [6]) was determined as 97.8%. Moreover, the parasite growth, % of control (lower = inhibition) in test [4] (setting [6]) was 124%. In test [5] (setting [6]), the growth, % of control turned out to be 95.7%.
Take `CCCC1CCCCN1` (centres undefined): the max response in test [1] is -2.88% (inactive).
Consider `CC[N+]1(C)CCCC(OC(=O)C(O)(c2ccccc2)c2ccccc2)C1` (centres undefined), for which the max response in test [1] was -8.23% (inactive).
`NCCCC(N)CC(=O)NCC1NC(=O)C(CO)NC(=O)C(N)CNC(=O)C(C2CCN=C(N)N2)NC(=O)C(=CNC(N)=O)NC1=O` (stereo not drawn) (H-[Dap]S[Dap](ξβ3hOrn)[ΔAla(3-NHCONH2)][X1]; lactam 1-C; configuration not given here): the parasite growth, % of DMSO control in test [2] (setting [7]) was determined as 92.7%; in test [2] (at 28.5 µM (top of the series)), 101%. Besides, the parasite growth remaining, % of DMSO control (lower = more inhibition) in test [3] (setting [7]) was 92.4%; in test [3] (at 28.5 µM (top of the series)), 100%. Moreover, the results for the parasite growth, % of control (lower = inhibition) in test [4] (setting [7]) and in test [4] (at 28.5 µM (top of the series)) were 121% and 113%, respectively. The growth, % of control in test [5] (setting [7]) came to 101%; in test [5] (at 28.5 µM (top of the series)), 86.8%.
Turning to `C#CCOC(C(=O)OCCN(C)C)(c1ccccc1)c1ccccc1`, the max response in test [1] is -0.509% (inactive).
